PubChem BioAssay (Tox21)
Inconclusive results are not listed. A call without a number means that no potency is given here. Active and inactive are the calls of the source. Calls follow the shape of the dose curve; as a rule, active = well fitted inhibition curve with a large enough effect in the repeat runs; inconclusive = weak or mixed curves; inactive = flat fitted curve, though single readings scatter.

These molecules were tested against Voltage-gated inwardly rectifying potassium channel KCNH2 (Homo sapiens) (UniProt Q12809) (assay: Human Ether-a-go-go-Related Gene (hERG) channel small molecule antagonists: fluorescence cell-based qHTS assay (AID 1671200; also: nearly all actives have a fitted effect of over 50% in size)). Conditions: hERG-U2OS cells, FluxOR thallium flux fluorescence; series mostly up to 76.8 µM.
Voltage-gated inwardly rectifying potassium channel KCNH2 (Homo sapiens), sequence (Q12809 whole entry, looked up): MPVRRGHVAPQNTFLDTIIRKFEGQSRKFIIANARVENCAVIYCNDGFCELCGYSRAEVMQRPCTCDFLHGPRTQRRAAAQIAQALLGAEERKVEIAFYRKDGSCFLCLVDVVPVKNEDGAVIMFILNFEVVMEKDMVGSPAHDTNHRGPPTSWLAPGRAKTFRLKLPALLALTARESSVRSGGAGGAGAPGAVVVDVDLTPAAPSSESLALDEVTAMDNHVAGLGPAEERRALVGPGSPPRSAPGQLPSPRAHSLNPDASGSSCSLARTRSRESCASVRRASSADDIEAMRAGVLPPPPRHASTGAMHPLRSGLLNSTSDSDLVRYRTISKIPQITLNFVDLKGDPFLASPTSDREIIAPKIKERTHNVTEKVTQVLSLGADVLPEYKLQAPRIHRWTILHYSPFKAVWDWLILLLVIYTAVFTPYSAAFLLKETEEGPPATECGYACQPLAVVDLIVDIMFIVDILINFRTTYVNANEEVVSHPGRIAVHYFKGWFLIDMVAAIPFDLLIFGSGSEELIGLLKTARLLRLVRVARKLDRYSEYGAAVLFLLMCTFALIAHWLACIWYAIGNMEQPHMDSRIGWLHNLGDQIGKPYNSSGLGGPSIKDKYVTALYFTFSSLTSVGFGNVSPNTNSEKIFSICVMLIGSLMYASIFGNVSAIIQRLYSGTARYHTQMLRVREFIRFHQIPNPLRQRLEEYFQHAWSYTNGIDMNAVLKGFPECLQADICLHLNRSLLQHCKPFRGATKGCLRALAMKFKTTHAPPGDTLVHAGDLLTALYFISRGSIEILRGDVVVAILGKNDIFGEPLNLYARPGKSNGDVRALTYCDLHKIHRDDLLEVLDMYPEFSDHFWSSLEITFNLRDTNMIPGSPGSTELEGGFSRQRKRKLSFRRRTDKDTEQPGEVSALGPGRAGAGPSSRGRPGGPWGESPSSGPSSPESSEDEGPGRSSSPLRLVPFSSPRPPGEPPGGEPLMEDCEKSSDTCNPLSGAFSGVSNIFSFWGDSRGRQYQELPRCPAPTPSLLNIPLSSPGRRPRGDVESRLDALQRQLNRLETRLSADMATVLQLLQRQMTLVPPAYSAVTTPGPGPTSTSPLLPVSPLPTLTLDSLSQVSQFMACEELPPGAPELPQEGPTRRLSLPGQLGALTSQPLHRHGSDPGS
Source text: National Center for Advancing Translational Sciences [NCATS]
U.S. Environmental Protection Agency [EPA]
National Institutes of Environmental Health Sciences [NIEHS]
National Toxicology Program [NTP]
U.S. Food and Drug Administration [FDA]
Mutations in the hERG channel cause Long QT (LQT) syndrome. LQT syndrome is a cardiac disorder which can cause ventricle arrhythmia and sudden death. Additionally, compounds which block the hERG channel can cause acquired LQT syndrome. Several FDA approved drugs have been removed from the market due to their hERG blocking activity. A cell-based hERG channel inhibition assay can be used to screen chemical compounds that inhibit hERG channel. This assay measures hERG channel activity using thallium ions as surrogate ions to measure potassium into the cells.
Tox21 Assay Protocol Summary:
hERG-U2OS cells were resuspended in culture medium and dispensed into 1536-well, black wall/clear-bottom plates at 1000cells/well/3uL using a Multidrop Combi dispenser (Thermo Fisher, Waltham, MA). After plates were incubated at 37 C overnight, 3 uL of Loading Buffer provided by FluxOR II Potassium Ion Channel Assay kit (Thermo, Carlsbad, CA) was added to each well. The assay plates were then incubated at room temperature in the dark for 1h. […] After the assay plates were incubated at room temperature for 10 min, 1 uL of Stimulus Buffer provided by FluxOR II Potassium Ion Channel Assay kit was added into each well and fluorescence intensity (480nm excitation/540nm emission) was continuously measured for 2 min at 1 second intervals using a Functional Drug Screening System (FDSS) 7000EX kinetic plate reader (Hamamatsu, Japan).
Potency is read from the fitted curve at half-maximal effect.

Row | Compound | Potency | activity change, negative = inhibition
1 | C=C(C)[C@H]1CC=C(C)CC1 | inactive | –
2 | COc1cc(C)cc(O)c1 | inactive | –
3 | CCCCc1ccc(N)cc1 | inactive | –
4 | O=C(O)c1ccccc1S | inactive | –
5 | CC(C)=CCC/C(C)=C/C(=O)O | inactive | –
6 | CCCCCCCCCCCCCCC | inactive | –
7 | COC(=O)CCCC(=O)O | inactive | –
8 | CC(C)CCCC(C)CCCC(C)CCCCC(C)CCCC(C)CCCC(C)C (stereo not given) | inactive | –
9 | NCCNC(=O)c1ccc(Cl)cn1 | inactive | –
10 | CCC(C)OC(=O)N1CCCCC1CCO (stereo not given) | inactive | –
11 | OC/C=C/c1ccccc1 | inactive | –
12 | Cc1ccccc1Br | inactive | –
13 | CCCCCCC(=O)OCC | inactive | –
14 | C1C2OC2C2C1C1CC2C2OC12 (stereo not given) | inactive | –
15 | CC(=O)c1ccc(C)cc1 | inactive | –
16 | FC(F)(F)C(F)(F)C(F)(F)C(F)(F)C(F)(F)C(F)(F)C(F)(F)C(F)(F)C(F)(F)C(F)(F)F | – | 1.96% [at 6.97 µM] (inactive)
17 | NCCN1CCNC1=O | inactive | –
18 | O=C1C(CCS(=O)c2ccccc2)C(=O)N(c2ccccc2)N1c1ccccc1 (stereo not given) | inactive | –
19 | OCC(O)[C@@H](O)[C@H](O)[C@H](O)CO[C@H]1O[C@H](CO)[C@@H](O)[C@H](O)[C@H]1O (stereo not given in full) | inactive | –
20 | CC(=O)NC(Cc1ccccc1)C(=O)O (stereo not given) | inactive | –

Row | Compound | Potency | activity change, negative = inhibition
21 | O=c1[nH]c2ccccc2c(=O)n1CCCl | inactive | –
22 | Oc1cc(O)c2c(c1)O[C@H](c1ccc(O)c(O)c1)[C@H](O)C2 | inactive | –
23 | CCCCOCC(C)OCC(C)O (stereo not given) | inactive | –
24 | CCn1c(=O)c2c(nc(/C=C/c3ccc(OC)c(OC)c3)n2C)n(CC)c1=O | inactive | –
25 | C[N+](C)(C)CC[N+]1(C)Cc2c(Cl)c(Cl)c(Cl)c(Cl)c2C1 | inactive | –
26 | Oc1ccc2c(c1)OC[C@@H](N1CCC(O)(c3ccc(F)cc3)CC1)[C@H]2O | inactive | –
27 | CCCCCCCCC=O | inactive | –
28 | c1cc(CN2CCCCC2)cc(OCCCNc2nc3ccccc3s2)c1 | 8.49 µM (active) | –
29 | Nc1cc(C(Cl)=C(Cl)Cl)c(S(N)(=O)=O)cc1S(N)(=O)=O | inactive | –
30 | CCCCC1CCCCC(=O)O1 (stereo not given) | inactive | –
31 | [O-][N+](=Nc1ccccc1)c1ccccc1 | inactive | –
32 | NC(=O)c1ncn([C@@H]2O[C@H](CO)[C@@H](O)[C@H]2O)c1O | inactive | –
33 | CCN(CC)C(=O)c1ccc(O)c(OC)c1 | inactive | –
34 | COc1cc(C(=O)N2CCOCC2)cc(OC)c1OC | inactive | –
35 | C=CCOc1nc(OCC=C)nc(OCC=C)n1 | inactive | –
36 | OC1OC[C@@H](O)[C@H](O)[C@H]1O (stereo not given in full) | inactive | –
37 | C=CC(=O)OCCCCCC | inactive | –
38 | c1ccc(SCCSc2ccccc2)cc1 | inactive | –
39 | CCCCCC[C@@H](CCC)C(=O)O | inactive | –
40 | NC(=S)Nc1cccc2ccccc12 | – | 1.12% [at 6.97 µM] (inactive)
